PubChem BioAssay AID2289 (National Center for Advancing Translational Sciences (NCATS), 2010)
Where “and” joins values, the source holds several entries; their conditions need not be identical. Equal entries are not always repeated. In all, about 340,000 compounds went through this assay and about 3,300 (0.97%) were called active. Inconclusive results (about 9%) are left out. The call rests on the fitted dose curve; in most records, active means well fitted inhibition curve with a large enough effect; inconclusive means small, poorly fitted or top-dose-only effect, or effect the other way; inactive means flat fitted curve, though single readings scatter. This is one part of the list.

Test: qHTS Assay for Modulators of miRNAs and/or Inhibitors of miR-21; further: nearly all actives have a fitted effect of over 55% in size
Conditions: HeLa miR-21-FLuc reporter, luciferase luminescence, 48 h; actives lower the signal
Outline: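 Compounds were titrated across several concentrations (up to approximately 40 uM) and incubated 48 hours with HeLa miR-21-FLuc reporter cells (miR-21 target sequence downstream of FLuc, endogenous miR-21). Readout was firefly luciferase luminescence after lytic detection reagent.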
Potency means the concentration at half of the fitted maximal effect.

Potency, active:
O=C(O)c1ccc(N/N=C/c2ccnc3ccccc23)cc1 3.69 µM, CCOC(=O)/C(C#N)=C/Nc1ccccc1OC 5.21 µM, COc1c2c(cc3oc(=O)ccc13)OC(C)(C)C=C2 18.5 µM, O=c1cccccc1NN=C1CCCCCC1 3.29 µM, CCOC(=O)c1cnc(-c2ccccc2)nc1N(C)C 7.36 µM, COc1ccc(/C=N/N=C2/SCC(=O)N2Cc2ccccc2)cc1 2.07 µM, COc1ccc(-c2cn3ccccc3n2)cc1[N+](=O)[O-] 2.33 µM, CCc1ccc(CNc2ccc3c(c2)ncn3C(C)(C)C)cc1 5.85 µM, CCCC(=O)N(CCN1CCOCC1)c1nc2cc(C)c(C)cc2s1 2.33 µM, Nc1ccc(C(=O)OCc2nc3ccccc3s2)cc1 16.5 µM, O=C(O)c1cc(N/N=C/C(Cl)=C/c2ccccc2)ccc1Cl 0.233 µM, O=c1cc(-c2ccccc2)oc2ccc(O)cc12 3.29 µM, O=c1cc(-c2ccccc2F)oc2ccccc12 5.21 µM, COc1ccc(-c2cc(=O)c3ccccc3o2)cc1 5.85 µM, Fc1cccc2sc(Nc3nc4cc5c(cc4s3)OCCO5)nc12 0.208 µM, Fc1cccc2sc(Nc3nc4cc5c(cc4s3)OCO5)nc12 3.69 µM, O=C(O)c1ccc(N=Nc2c(O)[nH]c3ccc(Br)cc23)cc1 3.69 µM, O=C(O)c1ccc(N=Nc2c(O)[nH]c3cc(Cl)ccc23)cc1 0.165 µM, COc1cc2c(cc1OC)-c1cc(Nc3ccc4c(c3)OCCO4)nc(=O)n1CC2 8.26 µM, CCc1nc2oc3ccccc3c(=O)c2c(=O)n1-c1ccc(C)cc1 1.65 µM, Cc1cc(C)n2c(nc3ccccc32)c1C(=O)NN 10.4 µM, Nc1nc2c(Cl)cc(Cl)cc2s1 18.5 µM, Fc1ccc2nc(N3CCOCC3)sc2c1 16.5 µM, Clc1cc(Cl)c2nc(N3CCOCC3)sc2c1 16.5 µM, Clc1ccc(-c2nsc(N3CCOCC3)n2)c(Cl)c1 1.04 µM, Fc1ccc2nc(N3CCCC3)sc2c1 4.14 µM, COc1ccc(/C=C/C(=O)c2ccc[nH]2)c(OC)c1OC 14.7 µM, COc1ccc(/C=C/C(=O)c2ccc[nH]2)cc1OC 5.21 µM, O=C(/C=C/c1ccc2c(c1)OCO2)c1ccc[nH]1 3.69 µM, CC(C)CCNC(=O)C(=O)Nc1ccccc1 2.07 µM, O=C(NCc1ccccn1)C(=O)Nc1ccccc1 6.56 µM, CC(CCc1ccccc1)NC(=O)C(=O)Nc1ccccc1 (stereo not given) 1.65 µM, CC(C)CCNC(=O)c1ccc(-c2ccccc2)cc1 8.26 µM, CS(=O)(=O)c1cnc2c(-c3ccsc3)cnn2c1N 5.21 µM, CS(=O)(=O)c1cnc2c(-c3ccc(F)cc3)cnn2c1N 1.85 µM, O=C(c1ccccc1)c1ccc2c(c1)OCCCO2 2.07 µM, O/N=C(/CCc1ccccc1)c1ccc2c(c1)OCCO2 7.36 µM, O=C(CCc1ccccc1)c1ccc2c(c1)OCCCO2 3.69 µM, Cc1cc(O)c(C(=O)Cc2csc(C)n2)c(O)c1 5.85 µM, Cc1oncc1-c1csc(-c2ccccc2)n1 5.21 µM, O=C1C2C(C(=O)N1/N=C/c1cccc([N+](=O)[O-])c1)C1C=CC2C12CC2 (stereo not given) 18.5 µM, O=C(Cn1c(/C=C/c2ccccc2)nc2ccccc21)Nc1ccc(F)cc1 5.21 µM, Cc1cccc(NC(=O)Cn2c(/C=C/c3ccccc3)nc3ccccc32)c1 5.85 µM, COc1ccc(C2CC(=O)c3ccccc3O2)cc1 (stereo not given) 16.5 µM, O=C1CC(c2ccc3c(c2)OCCO3)Oc2ccccc21 (stereo not given) 14.7 µM, O=C1CC(c2ccc3c(c2)OCCO3)Oc2ccc([N+](=O)[O-])cc21 (stereo not given) 0.261 µM, Cc1ccc2c(c1)OC(c1ccc3c(c1)OCCO3)CC2=O (stereo not given) 16.5 µM, CC(C)c1nc(C#N)c(NN)o1 16.5 µM, N/C(=N\OC(=O)/C=C/c1ccccc1Cl)c1cccnc1 2.07 µM, N/C(=N\OC(=O)/C=C/c1ccccc1Cl)c1ccncc1 0.414 µM, COc1ccc(-n2nc3cc(C)c(N)c(Br)c3n2)cc1 4.14 µM, CC1CCC/C(=N\Nc2ccc(Cl)c(C(=O)O)c2)C1 (stereo not given) 6.56 µM, O=[N+]([O-])c1ccc2cn(-c3ccccc3)nc2c1 1.65 µM, Cc1ccccc1/C=N/Nc1ncnc2nc[nH]c12 6.56 µM, C(=N\Nc1ncnc2nc[nH]c12)/c1cccs1 4.14 µM, Cc1ccsc1/C=N/Nc1ncnc2nc[nH]c12 3.29 µM, Fc1ccccc1/C=N/Nc1ncnc2nc[nH]c12 5.21 µM, COc1ccccc1/C=N\N=C(\N)c1ccccn1 2.07 µM, N/C(=N\N=C\c1ccc(O)c(O)c1)c1nonc1N 8.26 µM, COc1cccc(/C=N/N=C(\N)c2nonc2N)c1O 3.69 µM, COc1ccc(/C=N/N=C(\N)c2nonc2N)cc1OC 7.36 µM, N/C(=N\N=C\c1ccc(Br)o1)c1nonc1N 3.29 µM, Cc1cccc(OCc2cc(-c3ccccc3)no2)c1C 7.36 µM, COc1ccccc1OCc1cc(-c2ccccc2)no1 3.69 µM, Cc1ccc(-c2cc(N)n(-c3ccc(F)cc3)n2)cc1 4.14 µM, Cc1ccc(-c2cc(N)n(-c3ccc(C)cc3)n2)cc1 11.7 µM and 1.85 µM, O=C(O)c1cc(-c2ccc(C(F)(F)F)cc2)nc2n[nH]c(-c3ccccc3)c12 0.585 µM, COc1ccc(-c2ccc3ccccc3n2)cc1OC 2.07 µM, COc1ccc(-c2csc(-c3cccs3)n2)cc1OC 6.56 µM, COc1ccc(-c2csc(-c3cccs3)n2)c(OC)c1 1.04 µM, COc1ccc(-c2nc(-c3ccc(O)cc3O)cs2)cc1OC 5.85 µM, COc1ccc(Nc2nc(-c3cccs3)cs2)c(OC)c1 1.04 µM, Cc1ccc(/C=C2\OC(=O)c3ccccc32)cc1 3.69 µM, O=C(O)c1cc(N/N=C/c2ccc3c(c2)OCCO3)ccc1Cl 0.293 µM, CSc1nsc(N/N=C/c2ccc3c(c2)OCO3)c1C#N 0.826 µM, Clc1ccccc1N/N=C/c1ccc2c(c1)OCO2 2.93 µM, O=C(O)c1cc(N/N=C/c2ccc(N3CCOCC3)cc2)ccc1Cl 2.07 µM, CN(C)c1ccc(C(=O)/C=C/c2ccccc2)cc1 5.21 µM, CN(C)c1ccc(/C=C/C(=O)c2ccccc2O)cc1 4.14 µM, O=C1C(C=Nc2ccc(F)cc2)=C(O)c2ccccc21 2.07 µM, COC(=O)c1ccc(C(=O)N=c2sccn2C)cc1 4.14 µM, Cc1cccc(C(=O)N=c2sccn2C)c1[N+](=O)[O-] 4.65 µM, Cn1ccsc1=NC(=O)c1ccc(S(=O)(=O)C(F)F)cc1 7.36 µM, Cn1ccsc1=NC(=O)c1cccc(OC(F)F)c1 2.33 µM, CCCCOc1ccc(C(=O)N=c2sccn2C)cc1OC 4.65 µM, Cn1ccsc1=NC(=O)c1ccc(OC(F)(F)F)cc1 4.65 µM, CCCCCc1ccc(-c2ccc(C(=O)Oc3ccc(C(=O)OC)cc3)cc2)nc1 0.656 µM, CCCCc1ccc(-c2ccc(Br)cc2)nc1 3.69 µM, CCCCCc1ccc(-c2ccc(Br)cc2)nc1 3.69 µM, CCCCCc1ccc(-c2nnc(N)s2)cc1 16.5 µM, CCCOc1ccc(-c2nnc(N)s2)cc1 5.21 µM, CCCCOc1ccc(-c2nnc(N)s2)cc1 14.7 µM, COc1cc(-c2cc(=O)c3ccccc3o2)ccc1O 8.26 µM, COc1cc(-c2cc(=O)c3c(O)cc(O)cc3o2)ccc1O 4.14 µM, CCS(=O)(=O)n1nc(-c2ccc(Cl)cc2)nc1SCc1ccccc1 8.26 µM, CC(=O)c1cc(C#N)c(SCc2ccccc2)nc1C 13.1 µM, CC(=O)c1cc(C#N)c(SCc2ccccn2)nc1C 7.36 µM, CC(=O)c1cnc2nc(SCc3ccccc3)nn2c1C 5.21 µM, COCCCNCCCCOc1ccc(OCc2ccccc2)cc1 18.5 µM, C=CCNCCCCOc1ccc(OCc2ccccc2)cc1 7.36 µM, CC(O)CNCCCCOc1ccc(OCc2ccccc2)cc1 (stereo not given) 9.27 µM, CC(C)(C)C1(C)OC(=O)C(=Cc2ccc(OCC(=O)Nc3ccccc3)cc2)C(=O)O1 (stereo not given) 11.7 µM, Cc1ccc(C(=O)NCc2ccc3c(c2)CCO3)cc1C 10.4 µM, O=C(O)c1cccc(N=NN2CCCCCC2)c1 0.165 µM, COC(=O)c1ccc(N=NN2CCOCC2)cc1 7.36 µM, COC(=O)c1ccc(N=NN2CCCCCC2)cc1 5.85 µM, COC(=O)c1ccc(N=NN2CCCCC2)cc1 7.36 µM, Cc1cc(C(F)(F)F)c(C#N)c(SCC(=O)Nc2nc3cc(Br)ccc3s2)n1 3.69 µM, Cc1ccc(NC2Nc3cc(C)nn3S2)c(C)c1 (stereo not given) 6.56 µM, CCc1ccc(NC2Nc3cc(C)nn3S2)cc1 (stereo not given) 1.65 µM
